# Several values for one entry are separate records, joined by “and”; a condition that tells them apart may be missing. Equal entries are not always repeated. Results filed as inconclusive are left out. Activity calls are given as the source filed them. Unless noted, calls come from the whole dose curve.
# Tests used:
# [1] = molecular target: Peroxisome proliferator-activated receptor delta (Homo sapiens) (UniProt Q03181); experiment: qHTS assay for small molecule agonists of peroxisome proliferator-activated receptor delta signaling (AID 588534);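 note: 0% = DMSO basal wells and 100% = positive control agonist at 10 µM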
# Summary of the method: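 Titration series tested in agonist mode on beta-lactamase reporter cells; 18 hrs at 37 C after a 5 hr pre-incubation. Readout: CCF4 fluorescence, 2 hrs RT. Hill equation gives EC50 and maximal response.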
# [2] = molecular target: Glucocorticoid receptor (Homo sapiens) (UniProt P04150); experiment: qHTS assay for small molecule agonists of glucocorticoid receptor signaling (AID 588532; active = well fitted curve in the direction sought with a large enough effect in the signal ratio, with a control signal flat; the % refers to the signal ratio;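 note: 100% = dexamethasone at 0.1 µM and 0% = DMSO only wells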); details: HeLa MMTV-bla, beta-lactamase ratio, agonist, 18 h; activation: stronger effect = higher value, percent of dexamethasone control, DMSO zero
# Summary of the method: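 Titration series, up to 92 uM, applied to GRE-bla HeLa cells for 18 h at 37 C. Detection by CCF4 FRET substrate after 2 h at RT.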
# [3] = molecular target: Glucocorticoid receptor (Homo sapiens) (UniProt P04150); experiment: qHTS assay for small molecule antagonists of glucocorticoid receptor signaling (AID 588533; active = well fitted inhibition curve with a large enough effect in the signal ratio, with a control signal flat, not every such curve was filed as active; the % refers to the signal ratio;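 note: cells stimulated with 2 nM dexamethasone as agonist; % is set by controls: 0 for no effect and ±100 for the full control effect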)
# Summary of the method: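 Antagonist-mode qHTS: compound titrations added to GRE-bla HeLa cells, then dexamethasone 2 nM final; 18 h, 37 C. CCF4 FRET fluorescence normalized to dexamethasone and DMSO; IC50 from Hill fit.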
# [4] = molecular target: Thyroid hormone receptor beta (Homo sapiens) (UniProt P10828); experiment: qHTS assay for small molecule agonists of thyroid hormone receptor beta signaling (AID 588545);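 note: 0% = DMSO only and 100% = 10 nM T3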
# Summary of the method: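 TR-UAS-bla-GripTite HEK 293 cells in medium with 2% charcoal/dextran FBS, 0.1 mM NEAA and 1 mM sodium pyruvate were treated with titrated compounds for 18 hrs at 37 C. Beta-lactamase reporter was read with CCF4 dye (ex 405, em 460/530 nm); EC50 from Hill fits.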
# [5] = qHTS assay for small molecule antagonists of retinoid X receptor alpha signaling (AID 588546; active = well fitted inhibition curve with a large enough effect in the signal ratio, with a control signal flat, not every such curve was filed as active; the % refers to the signal ratio;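 note: cells stimulated with 9-cis-retinoic acid as agonist; % is set by controls: 0 for no effect and ±100 for the full control effect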); details: HEK293T RXRa-UAS-bla, beta-lactamase ratio, antagonist mode; measured here: W530 green channel, cytotoxicity proxy
# Summary of the method: (§1)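 Beta-lactamase reporter inhibition, read as CCF4 fluorescence ratio (ex 405, em 460/530 nm) after 2 h at RT. HEK293T UAS-bla cells, 2500/well, were stimulated with 9-cis-RA at 500 or 100 nM final alongside test compound for 18 h at 37 C.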
# [6] = molecular target: Retinoic acid receptor RXR-alpha (Homo sapiens) (UniProt P19793); experiment: as above; details: HEK293T RXRa-UAS-bla, beta-lactamase ratio, antagonist mode
# Summary of the method: as §1
# [7] = qHTS assay for small molecule activators of the p53 signaling pathway (AID 651743; active = well fitted activation curve with a large enough effect in the signal ratio, not every such curve was filed as active; the % refers to the signal ratio; note: series mostly up to about 92 µM; % of control where 0% means no effect); details: HCT-116 p53RE-bla, beta-lactamase FRET ratio, 16 h; activation: stronger effect = higher value
# Summary of the method: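 Here HCT-116 cells with an integrated p53-responsive beta-lactamase gene were incubated with compounds (16 hours, 37 C) after a 5-hour plating period; beta-lactamase activity was detected as fluorescence intensity via B/G FRET substrate.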
# [8] = qHTS assay for environmental chemicals that activate the Aryl hydrocarbon Receptor (AhR) signaling pathway (AID 651777; active = well fitted curve in the direction sought with a large enough effect; an effect the other way counts as inactive or inconclusive; note: nearly all actives have a fitted effect of over 15% in size; note: potency is the fitted concentration of half-maximal effect; for activation: % of control where 0% means no effect); details: 1A2-DRE human hepatoma cells, luciferase, 24 h; activation: stronger effect = higher value
# Summary of the method: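 Concentration–response screening used 1,200 1A2-DRE cells per well, 24 hr compound exposure (37 C, 5% CO2), and One-Glo luminescence as the AhR-driven CYP1A2 reporter signal.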
# [9] = qHTS assay for small molecule agonists of the antioxidant response element (ARE) signaling pathway measured by Nrf2-dependant transcriptional activity (AID 720636; active = well fitted curve in the direction sought with a large enough effect in the repeat runs; an effect the other way counts as inactive or inconclusive; note: potency is the fitted concentration of half-maximal effect; for activation: % of control where 0% means no effect)
# Summary of the method: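 Attachment 6 hr at 37 C, then compound versus DMSO vehicle for 16 hr in ARE-luc HepG2 cells (1% dialyzed FBS); luminescence recorded 30 min after ONE-Glo addition at room temperature.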
# [10] = qHTS assay for small molecule agonists of the antioxidant response element (ARE) signaling pathway measured by Nrf2-dependant transcriptional activity - cell viability counter screen (AID 720653; active = well fitted curve in the direction sought with a large enough effect in the repeat runs; an effect the other way counts as inactive or inconclusive; note: % is set by controls: 0 for no effect and ±100 for the full control effect); details: ARE-bla HepG2 viability, CellTiter-Glo ATP luminescence, 16 h; max response: stronger effect = lower value
# Summary of the method: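 ARE-bla HepG2 cells (2,000/well) rested 5 hrs at 37C/5% CO2, then exposed to compounds in DMSO for 16 hrs. Viability was read in the same wells as intracellular ATP by luminescence, 30 min at room temperature after reagent addition.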
# [11] = qHTS assay for cell viability of HEK293 cells (AID 743288; active = well fitted curve in the direction sought with a large enough effect; an effect the other way counts as inactive or inconclusive; note: % is set by controls: 0 for no effect and ±100 for the full control effect; nearly all actives have a fitted effect of over 50% in size); details: ATP luminescence (CellTiter-Glo), 18 h; max response: stronger effect = lower value
# Summary of the method: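 Steps: plate 2,000 parental HEK293 cells per well; incubate ≥5 h, 37 C; add compounds in DMSO; incubate 18 h, 37 C; add CellTiter-Glo; wait 30 min at room temperature; read luminescence.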
# [12] = molecular target: Vitamin D3 receptor (Homo sapiens) (UniProt P11473); experiment: qHTS assay for small molecule agonists of vitamin D receptor signaling (AID 588543);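 note: 0% = DMSO basal and 100% = reference agonist control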
# Summary of the method: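 VDR-UAS-bla HEK293T cells, 2000/well, 2% charcoal-stripped FBS; compound titration 16 h at 37 C; CCF4 beta-lactamase ratio read. Normalized to 50 nM 1-alpha,25-dihydroxyvitamin D3 (100%) and DMSO; Hill fit gives EC50, efficacy.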
# [13] = qHTS assay for small molecule agonists of the antioxidant response element (ARE) signaling pathway (AID 651741; active = well fitted activation curve with a large enough effect in the signal ratio; the % refers to the signal ratio; note: potency is the fitted concentration of half-maximal effect; for activation: % of control where 0% means no effect)
# Summary of the method: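 Beta-lactamase reporter expression driven by the antioxidant response element in HepG2 cells was detected by fluorescence with LiveBLAzer B/G FRET substrate (2 h, room temperature) following 16 h compound treatment at 37 C.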
# [14] = molecular target: Peroxisome proliferator-activated receptor alpha (Homo sapiens) (UniProt Q07869); experiment: qHTS assay for small molecule agonists of the peroxisome proliferator-activated receptor alpha (PPARalpha) signaling pathway (AID 651778; active = well fitted curve in the direction sought with a large enough effect; an effect the other way counts as inactive or inconclusive; note: % of control where 0% means no effect); details: PathHunter PPARalpha complementation, chemiluminescence, 6 h; max response: stronger effect = higher value
# Summary of the method: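 Cells plated at 2,000/well and held overnight at 37 C, 5% CO2, then compound added by pin tool for 6 hr; after PathHunter detection reagent and 60 min at room temperature, chemiluminescence from enzyme complementation was read.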
# [15] = qHTS assay for cell viability of the p53RE-bla HCT-116 cell line (AID 743292; active = well fitted curve in the direction sought with a large enough effect; an effect the other way counts as inactive or inconclusive; note: nearly all actives have a fitted effect of over 55% in size; note: potency is the fitted concentration of half-maximal effect)
# Summary of the method: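 Compound-exposed HCT-116 (p53RE-bla) cells, 4,000 per well, were kept 16 h at 37 C following a 5 h preincubation. Cell number was estimated from total ATP by CellTiter-Glo luminescence read after 30 min at room temperature.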
# [16] = qHTS assay for small molecule activators of the human pregnane X receptor (PXR) signaling pathway (AID 720659; call rule not given here; note: 0% is about no effect)
# [17] = qHTS assay for small molecule antagonists of peroxisome proliferator-activated receptor delta signaling (AID 588535; active = well fitted inhibition curve with a large enough effect in the signal ratio, with a control signal flat, not every such curve was filed as active; the % refers to the signal ratio;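 for max response: cells co-treated with a PPAR-delta agonist as stimulator during compound exposure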); details: HEK293T PPARd-UAS-bla, beta-lactamase FRET ratio, 18 h; 460 nm channel
# Summary of the method: (§2)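 Compounds tested in titration on PPAR-delta-UAS-bla HEK293T cells grown in charcoal/dextran-stripped serum (2%); beta-lactamase activity read via CCF4 emission at 460 and 530 nm.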
# [18] = molecular target: Peroxisome proliferator-activated receptor delta (Homo sapiens) (UniProt Q03181); experiment: as above
# Summary of the method: as §2
# [19] = molecular target: Peroxisome proliferator-activated receptor gamma (Homo sapiens) (UniProt P37231); experiment: qHTS assay for small molecule agonists of peroxisome proliferator-activated receptor gamma signaling (AID 588536; active = well fitted curve in the direction sought with a large enough effect in the signal ratio, with a control signal flat, not every such curve was filed as active; the % refers to the signal ratio;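 note: 0% = DMSO basal wells and 100% = rosiglitazone at 2 µM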)
# Summary of the method: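 This is an agonist-mode beta-lactamase reporter assay in HEK293 PPAR-gamma-UAS-bla cells with 1% charcoal/dextran FBS. Compound titrations ran 16 h at 37 C before CCF4 detection. EC50 and efficacy are Hill fits scaled to 2 uM rosiglitazone (100%) and DMSO basal.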
# [20] = qHTS assay for small molecule activators of the nuclear factor-kappa B (NF-kB) signaling pathway (AID 651749; active = well fitted activation curve with a large enough effect in the signal ratio; the % refers to the signal ratio; note: series mostly up to about 77 µM; % of control where 0% means no effect); details: NF-kB-bla ME-180 cells, beta-lactamase FRET ratio, 16 h; activation: stronger effect = higher value
# Summary of the method: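 Beta-lactamase reporter expression, controlled by NF-kB response elements in ME-180 cells, was quantified fluorometrically via FRET disruption; cells at 2,000/well had been incubated with 23 nL test compound for 16 hr.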
# [21] = molecular target: Nuclear receptor subfamily 1 group I member 2 (Rattus norvegicus) (UniProt Q9R1A7); experiment: qHTS assay for small molecule activators of the rat pregnane X receptor (rPXR) signaling pathway (AID 651751; call rule not given here; note: 0% is about no effect); details: rPXR reporter cells, luciferase (One-Glo), 24 h
# [22] = molecular target: Vitamin D3 receptor (Homo sapiens) (UniProt P11473); experiment: qHTS assay for small molecule antagonists of vitamin D receptor signaling (AID 588541);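 note: receptor activated by calcitriol during compound treatment; series mostly up to about 77 µM; % is set by controls: 0 for no effect and ±100 for the full control effect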
# Summary of the method: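 VDR-UAS-bla HEK293T cells (2000/well, 2% charcoal-stripped FBS) were treated with titrated compounds plus 1-alpha,25-dihydroxyvitamin D3 (50 nM or 3 nM final) for 16 h at 37 C. CCF4 beta-lactamase fluorescence was read; Hill fits gave IC50.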
# [23] = qHTS assay for small molecule agonists of retinoid X receptor alpha signaling (AID 588544); details: HEK293T RXRa-UAS-bla, beta-lactamase reporter, 18 h; 530 nm emission;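 for activation: 0% = DMSO basal wells and 100% = reference agonist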
# [24] = molecular target: Retinoic acid receptor RXR-alpha (Homo sapiens) (UniProt P19793); experiment: as above
# Sequence of Peroxisome proliferator-activated receptor delta (Homo sapiens) (Q03181 whole entry, looked up): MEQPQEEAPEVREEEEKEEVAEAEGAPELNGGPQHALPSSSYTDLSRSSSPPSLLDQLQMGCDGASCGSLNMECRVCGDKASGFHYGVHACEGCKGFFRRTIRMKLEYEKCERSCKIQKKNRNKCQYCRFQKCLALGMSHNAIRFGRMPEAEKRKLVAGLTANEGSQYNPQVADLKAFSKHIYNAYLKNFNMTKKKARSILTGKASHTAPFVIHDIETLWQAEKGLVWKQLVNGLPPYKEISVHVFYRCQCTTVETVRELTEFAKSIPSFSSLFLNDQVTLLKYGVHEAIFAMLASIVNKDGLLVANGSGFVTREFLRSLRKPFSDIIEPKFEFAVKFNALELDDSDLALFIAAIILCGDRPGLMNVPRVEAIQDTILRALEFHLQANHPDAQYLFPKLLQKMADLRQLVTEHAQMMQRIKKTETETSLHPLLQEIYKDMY
# Sequence of Vitamin D3 receptor (Homo sapiens) (P11473 whole entry, looked up): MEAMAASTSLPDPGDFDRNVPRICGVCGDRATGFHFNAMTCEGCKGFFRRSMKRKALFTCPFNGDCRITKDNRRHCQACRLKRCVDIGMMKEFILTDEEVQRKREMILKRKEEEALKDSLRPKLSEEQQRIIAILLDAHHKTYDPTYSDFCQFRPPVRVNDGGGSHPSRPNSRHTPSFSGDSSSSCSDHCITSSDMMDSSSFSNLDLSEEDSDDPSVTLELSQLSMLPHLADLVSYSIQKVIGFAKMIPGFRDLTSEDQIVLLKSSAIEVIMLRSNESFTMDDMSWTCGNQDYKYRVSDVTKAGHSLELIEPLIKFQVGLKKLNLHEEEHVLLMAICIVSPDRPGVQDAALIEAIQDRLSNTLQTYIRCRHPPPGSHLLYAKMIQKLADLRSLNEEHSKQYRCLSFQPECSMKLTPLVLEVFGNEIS
# Sequence of Nuclear receptor subfamily 1 group I member 2 (Rattus norvegicus) (Q9R1A7 whole entry, looked up): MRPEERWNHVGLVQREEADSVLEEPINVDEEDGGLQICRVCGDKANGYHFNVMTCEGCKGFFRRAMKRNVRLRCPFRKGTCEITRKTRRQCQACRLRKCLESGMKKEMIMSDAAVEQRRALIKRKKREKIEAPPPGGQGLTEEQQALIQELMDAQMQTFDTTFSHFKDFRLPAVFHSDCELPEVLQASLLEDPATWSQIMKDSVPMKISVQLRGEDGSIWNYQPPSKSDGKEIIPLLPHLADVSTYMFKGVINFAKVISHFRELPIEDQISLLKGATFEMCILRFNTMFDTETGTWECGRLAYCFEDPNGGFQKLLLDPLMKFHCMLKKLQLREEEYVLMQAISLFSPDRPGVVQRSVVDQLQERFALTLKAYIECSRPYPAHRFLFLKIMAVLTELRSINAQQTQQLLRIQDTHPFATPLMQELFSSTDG
# Sequence of Retinoic acid receptor RXR-alpha (Homo sapiens) (P19793 whole entry, looked up): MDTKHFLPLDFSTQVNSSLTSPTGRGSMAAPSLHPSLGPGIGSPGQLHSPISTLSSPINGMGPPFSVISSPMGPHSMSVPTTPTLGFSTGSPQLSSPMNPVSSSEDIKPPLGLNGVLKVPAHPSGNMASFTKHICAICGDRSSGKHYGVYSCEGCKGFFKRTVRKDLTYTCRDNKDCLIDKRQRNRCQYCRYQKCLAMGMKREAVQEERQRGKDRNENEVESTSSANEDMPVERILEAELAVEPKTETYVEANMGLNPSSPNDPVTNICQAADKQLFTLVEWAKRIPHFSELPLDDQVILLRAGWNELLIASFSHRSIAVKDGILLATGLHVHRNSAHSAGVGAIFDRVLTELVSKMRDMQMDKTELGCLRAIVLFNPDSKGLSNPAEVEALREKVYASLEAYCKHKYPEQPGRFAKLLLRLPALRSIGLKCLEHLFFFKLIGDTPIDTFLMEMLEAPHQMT
# Sequence of Glucocorticoid receptor (Homo sapiens) (P04150 whole entry, looked up): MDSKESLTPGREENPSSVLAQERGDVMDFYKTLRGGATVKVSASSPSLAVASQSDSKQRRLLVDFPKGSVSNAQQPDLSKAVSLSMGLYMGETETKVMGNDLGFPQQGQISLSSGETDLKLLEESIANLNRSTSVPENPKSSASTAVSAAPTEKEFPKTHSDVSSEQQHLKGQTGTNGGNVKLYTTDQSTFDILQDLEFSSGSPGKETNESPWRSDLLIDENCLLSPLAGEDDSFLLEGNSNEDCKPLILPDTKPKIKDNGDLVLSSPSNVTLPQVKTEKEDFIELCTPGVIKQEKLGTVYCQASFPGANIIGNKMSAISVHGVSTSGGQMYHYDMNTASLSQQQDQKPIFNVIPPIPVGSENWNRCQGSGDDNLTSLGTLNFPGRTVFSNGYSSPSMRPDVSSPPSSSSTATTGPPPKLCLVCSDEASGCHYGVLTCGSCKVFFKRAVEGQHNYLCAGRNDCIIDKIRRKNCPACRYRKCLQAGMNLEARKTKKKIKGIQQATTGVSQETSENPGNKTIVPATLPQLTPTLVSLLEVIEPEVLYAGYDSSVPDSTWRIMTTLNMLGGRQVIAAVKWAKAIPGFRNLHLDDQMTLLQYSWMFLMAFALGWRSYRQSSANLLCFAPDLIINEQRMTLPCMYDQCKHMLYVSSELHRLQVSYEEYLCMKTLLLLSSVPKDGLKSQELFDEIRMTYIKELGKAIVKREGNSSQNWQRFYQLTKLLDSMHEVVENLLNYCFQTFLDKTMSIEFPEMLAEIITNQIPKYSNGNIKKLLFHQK
# Sequence of Peroxisome proliferator-activated receptor alpha (Homo sapiens) (Q07869 whole entry, looked up): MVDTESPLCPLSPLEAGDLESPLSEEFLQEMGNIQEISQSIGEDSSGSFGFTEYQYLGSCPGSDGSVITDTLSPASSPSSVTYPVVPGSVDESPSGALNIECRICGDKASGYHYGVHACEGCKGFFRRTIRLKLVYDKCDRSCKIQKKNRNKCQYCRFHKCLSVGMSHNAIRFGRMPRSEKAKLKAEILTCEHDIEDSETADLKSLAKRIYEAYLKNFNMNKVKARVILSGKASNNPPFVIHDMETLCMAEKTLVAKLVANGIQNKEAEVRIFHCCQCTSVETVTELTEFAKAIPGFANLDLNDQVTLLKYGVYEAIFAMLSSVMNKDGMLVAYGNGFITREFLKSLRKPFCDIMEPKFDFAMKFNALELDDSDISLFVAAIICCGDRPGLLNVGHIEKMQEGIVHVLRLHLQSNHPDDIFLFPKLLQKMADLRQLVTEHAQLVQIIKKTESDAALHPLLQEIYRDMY
# Sequence of Thyroid hormone receptor beta (Homo sapiens) (P10828 whole entry, looked up): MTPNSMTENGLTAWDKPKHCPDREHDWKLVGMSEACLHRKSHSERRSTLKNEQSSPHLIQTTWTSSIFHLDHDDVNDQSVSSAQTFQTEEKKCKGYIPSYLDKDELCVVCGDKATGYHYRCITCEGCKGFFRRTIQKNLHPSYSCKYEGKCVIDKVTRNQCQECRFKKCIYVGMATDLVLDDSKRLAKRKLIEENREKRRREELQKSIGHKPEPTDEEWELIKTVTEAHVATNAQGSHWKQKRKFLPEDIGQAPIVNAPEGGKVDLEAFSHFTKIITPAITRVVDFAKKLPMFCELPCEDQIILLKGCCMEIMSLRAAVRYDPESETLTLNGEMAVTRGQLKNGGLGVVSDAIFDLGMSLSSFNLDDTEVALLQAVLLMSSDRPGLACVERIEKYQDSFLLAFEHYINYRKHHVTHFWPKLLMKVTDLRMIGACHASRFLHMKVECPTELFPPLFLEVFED
# Sequence of Peroxisome proliferator-activated receptor gamma (Homo sapiens) (P37231 whole entry, looked up): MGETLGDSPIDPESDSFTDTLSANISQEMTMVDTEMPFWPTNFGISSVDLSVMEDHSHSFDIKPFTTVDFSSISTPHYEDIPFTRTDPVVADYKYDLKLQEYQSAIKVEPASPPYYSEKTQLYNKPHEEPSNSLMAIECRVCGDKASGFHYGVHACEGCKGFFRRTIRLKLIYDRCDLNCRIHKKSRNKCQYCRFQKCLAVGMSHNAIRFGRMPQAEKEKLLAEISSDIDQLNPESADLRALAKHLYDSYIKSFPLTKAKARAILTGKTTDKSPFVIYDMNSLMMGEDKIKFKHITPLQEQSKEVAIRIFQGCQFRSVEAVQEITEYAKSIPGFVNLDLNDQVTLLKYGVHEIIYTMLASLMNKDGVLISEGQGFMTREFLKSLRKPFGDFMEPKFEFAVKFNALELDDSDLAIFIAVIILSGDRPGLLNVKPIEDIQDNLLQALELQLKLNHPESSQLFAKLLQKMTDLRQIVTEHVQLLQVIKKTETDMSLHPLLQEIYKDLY
smiles,measurement,setting,value
Cc1cc(-c2ccc(N=Nc3cc(S(=O)(=O)O)c4ccccc4c3N)c(C)c2)ccc1N=Nc1cc(S(=O)(=O)O)c2ccccc2c1N,outcome,[1],inactive
CCOc1cc(Oc2ccc(C(F)(F)F)cc2Cl)ccc1[N+](=O)[O-],activation,[2],-12.9% (inactive)
same,Potency,[3],inactive
same,outcome,[1],inactive
same,Potency,[4],inactive
same,max response,[5],-9.67%
same,max response,[6],-3.17% (inactive)
same,activation,[7],3.72% (inactive)
same,activation,[8],3.8% (inactive)
same,Potency,[9],inactive
same,max response,[10],-9.09% (inactive)
same,max response,[11],-7.71% (inactive)
O=C1C(Cl)=C(Cl)C(=O)c2ccccc21,activation,[2],-5.64% (inactive)
same,outcome,[12],inactive
same,Potency,[13],2.73 µM (active)
same,Potency,[8],50.1 µM (active)
same,max response,[14],-10.7% (inactive)
same,Potency,[15],50.1 µM (active)
same,outcome,[16],inactive
Clc1nc(Cl)c(Cl)c(Cl)c1Cl,outcome,[1],inactive
CCOC(=O)C(C)OC(=O)c1cc(Oc2ccc(C(F)(F)F)cc2Cl)ccc1[N+](=O)[O-] (stereo not drawn),activation,[2],2.93% (inactive)
same,Potency,[3],inactive
same,max response,[17],34.5%
same,Potency,[18],inactive
same,Potency,[19],inactive
same,Potency,[4],inactive
same,activation,[7],0.27% (inactive)
same,activation,[20],0.301% (inactive)
same,activation,[8],4.56% (inactive)
same,Potency,[9],inactive
same,max response,[10],-9.47% (inactive)
same,max response,[11],-22.9% (inactive)
same,Potency,[15],inactive
same,max response,[21],4.28% (inactive)
CCCCCCCC/C=C\CCCCCCCC(=O)OC,outcome,[1],inactive
Cc1ccc([N+](=O)[O-])c(N)c1,outcome,[1],inactive
CC(C)(C)OOC(C)(C)CCC(C)(C)OOC(C)(C)C,Potency,[3],inactive
same,Potency,[22],inactive
same,outcome,[12],inactive
same,max response,[23],-2.41%
same,Potency,[24],inactive
same,max response,[5],-4.8%
same,max response,[6],-1.22% (inactive)
same,Potency,[13],inactive
same,activation,[7],2.86% (inactive)
same,max response,[14],0.675% (inactive)
same,Potency,[9],inactive
same,max response,[10],-14% (inactive)
same,max response,[11],0.0033% (inactive)
same,Potency,[15],inactive
same,max response,[21],-1.16% (inactive)
same,outcome,[16],inactive
O=C(OCC1CCC2OC2C1)C1CCC2OC2C1 (stereo not drawn),outcome,[1],inactive
[CH3][Sn]([Cl])([Cl])[Cl],activation,[2],-3.55% (inactive)
same,Potency,[3],inactive
same,outcome,[1],inactive
same,max response,[17],-4.62%
same,Potency,[18],inactive
same,Potency,[19],inactive
same,outcome,[12],inactive
same,max response,[23],-11.9%
same,Potency,[24],inactive
same,max response,[5],-11%
same,max response,[6],-14.8% (inactive)
same,activation,[7],-2.75% (inactive)
same,max response,[14],0.635% (inactive)
same,Potency,[9],inactive
same,max response,[10],-16% (inactive)
same,max response,[11],-18.6% (inactive)
same,Potency,[15],inactive
same,max response,[21],-7.26% (inactive)
same,outcome,[16],inactive
S=C(S)NCCNC(=S)S,activation,[2],-2.17% (inactive)
same,max response,[23],9.28%
same,Potency,[24],inactive
S=C([S-])NCCNC(=S)[S-].[Mn+2],activation,[2],-3.05% (inactive)
same,Potency,[13],30.6 µM (active) and 27.3 µM (active)
same,Potency,[9],61.1 µM (active)
